# EWS-Fli block – EWS/Fli transcriptional activity inhibition. A673 NR0B1-luciferase reporter, viability-normalised. inhibition, % at 12.6 µM. AID 651661. 350,000 compounds, 0.67% hits;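 active = mean inhibition of at least 50% after viability correction, with every replicate also passing that limit; inconclusive = mean reaches 50% but only one of two replicates passes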;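 also: firefly luciferase signal divided by Alamar Blue viability fluorescence both relative to DMSO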
# LGR2 inh – inhibitors of bursicon-induced Drosophila LGR2 receptor cAMP signaling | 380,000 compounds, 0.35% hits | HEK293 LGR2, CRE-luciferase, bursicon-stimulated, 4 h | inhibition, % at 9.99 µM;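 active = drop in luminescence signal, shown as inhibition above about 50% in the replicate tests, limit read from the data, passing the limit was not always enough; inconclusive = probably only some replicates passing the limit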;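 also: agonist challenge used bursicon conditioned medium at about half maximal strength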
# PGC1a acetyl inh – modulators of PGC1a acetylation; AID 651687; U2OS PGC1a acetylation, AlphaScreen anti-acetyl-lysine; with virally co-expressed GCN5 acetyltransferase; 350,000 compounds, 0.17% hits; inhibition, % at 15.6 µM;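 active = every replicate shows inhibition of at least 40%; inconclusive = mean inhibition at least 40% but some replicate below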;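 also: 0% = neutral control wells and 100% = positive control wells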
# EBV LMP1 NFkB – Epstein-Barr LMP1 NF-kappaB reporter inhibition | LMP1-induced NF-kappaB luciferase reporter cells, luminescence | inhibition, % at 12.5 µM | 350,000 compounds, 0.69% hits | AID 504558; in the data active = inhibition above about 41%; inconclusive = no clear call, values can overlap the other calls;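 also: 0% = neutral control wells and 100% = reference inhibitor control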
# PAX8 reporter – lowers PAX8-driven luciferase in RMG-I cells; inhibition, % at 12.6 µM; AID 652154; RMG-I TPO-luciferase reporter, SteadyGlo, 24 h; 360,000 compounds, 1.2% hits;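 active = mean replicate inhibition at least 60% with every replicate also reaching 60%; inconclusive = only one of the two criteria is met; inactive = mean below 60% and not all replicates reaching 60%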;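 also: luciferase light reporting Pax8 driven TPO promoter activity; plate controls were median of neutral control wells for no effect and mitoxantrone controls for full effect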
# TRPM1 prom inh – inhibitors of MITF-driven TRPM1 promoter in melanoma cells; SK-MEL-5 TRPM1 promoter luciferase, 24 h; inhibition, % at 12.5 µM; 330,000 compounds, 0.83% hits;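 active = mean inhibition across replicates of 60% or more, whatever share of single replicates reaches that level; inconclusive = some that reach 60%, reason not given; inactive = mean inhibition across replicates below 60%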
# Active calls of the source: *; u = inconclusive; x = no result shown; ! = a repeat was not active. An excerpt weighted towards active compounds, which were near 2.2% of everything screened.
SMILES,EWS-Fli block,LGR2 inh,PGC1a acetyl inh,EBV LMP1 NFkB,PAX8 reporter,TRPM1 prom inh
CN(C)C(=O)[C@@H]1[C@@H](CO)[C@@H]2Cn3c(ccc(C4=CCCC4)c3=O)[C@H]1N2Cc1cccnc1,6,12,-6,x,-11,x
O=C(CSc1nnc(SCc2ccccc2)s1)N/N=C/c1ccc(C(=O)O)cc1,17,15,-7,-11,-5,0
C[C@H]1CN([C@@H](C)CO)C(=O)Cc2cc(NC(=O)CCCCCC(=O)Nc3ccccc3N)ccc2O[C@@H]1CN(C)Cc1ccc(-c2ccccc2)cc1,-16,-17,-7,x,-2,x
CCN1CCCC(OC(=O)C(c2ccccc2)c2ccccc2)C1 (configuration not stated),2,x,2,-13,-8,3
CCN(CC(=O)Nc1c(F)cccc1F)C(=O)c1ccc(N2CCCCC2)c([N+](=O)[O-])c1,4,6,x,14,14,0
CC(C)NC(=O)Nc1ccc2c(c1)C(=O)N([C@@H](C)CO)C[C@@H](C)[C@@H](CN(C)S(=O)(=O)c1ccccc1)OCCCC[C@H](C)O2,-6,-20,105*,x,4,x
CCOC(=O)c1csc(NC(=O)c2cc3ccccc3o2)n1,59*,-54,7,-15,-45,-47
COc1ccc(CN(C)C[C@H]2OCCCC[C@@H](C)Oc3ccc(NC(=O)Nc4ccc(C(F)(F)F)cc4)cc3C(=O)N([C@@H](C)CO)C[C@@H]2C)cc1,66*,x,31,x,30,x
c1ccc(-c2nnc(SCc3ccncc3)o2)cc1,-48,-20,-3,-5,-166,x
Nc1cc(N)c(OCC(F)(F)F)cc1OCC(F)(F)F,x,x,4,-7,x,65*
C[C@H]1CN([C@@H](C)CO)C(=O)c2cc(NS(C)(=O)=O)ccc2O[C@@H]1CN(C)C(=O)Nc1cccc2ccccc12,x,13,4,x,7,x
Cc1nc(-c2ccc(C(=O)Nc3ccccc3F)cc2)cs1,61*,83*,7,20,-4,49
COc1ccc(NC(=O)Nc2ccc3c(c2)C(=O)N([C@@H](C)CO)C[C@@H](C)[C@H](CN(C)Cc2ccc(C(F)(F)F)cc2)OCCCC[C@H](C)O3)cc1,8,x,-4,x,49,x
Oc1ccccc1/C=N/Nc1nccnc1Cl,x,x,-47,58*,5,-6
CCC(C)n1c(-c2cccc(S(=O)(=O)N3CCOCC3)c2)n[nH]c1=S (configuration not stated),3,0,9,-6,-11,8
CC[C@H](C)[C@@H]1NC(=O)[C@@H](CC(C)C)NC(=O)[C@H](C(C)C)NC(=O)[C@H]2CSSC[C@H](NC1=O)C(=O)N2,68*,72*,72*,x,116*,x
Cc1ccc(NC(=S)/C(C#N)=C2/Nc3ccccc3S2)cc1,-9,-17,-3,-3,84*,x
Nc1ncnc2c(C3OC(CO)C(O)C3O)c[nH]c12 (configuration not stated),46,101*,x,92*,118*,x
O=C(NC(Nc1nc2ccc([N+](=O)[O-])cc2s1)(C(F)(F)F)C(F)(F)F)c1ccccc1Cl,33,35,x,53*,101*,75*
COc1ccc(NC(=O)/C(Cl)=C(/Cl)S(=O)Cc2ccccc2Cl)cn1 (configuration not stated),x,x,x,89*,x,98*
Cc1ccc(S(=O)(=O)Nc2ccc3c(c2)C(=O)N([C@H](C)CO)C[C@@H](C)[C@H](CN(C)Cc2ccc(Cl)c(Cl)c2)OCCCC[C@@H](C)O3)cc1,-9,3,3,x,u,x
C=CCc1cc(C)ccc1OCCOCCC(C(=O)OCC)C(=O)OCC,3,4,-13,-16,79*,-5
O=C(/C=C/c1cccnc1)c1ccc([N+](=O)[O-])cc1,x,20,10,0,2,12
COc1cc2[nH]c(C(=O)Nc3ccc4c(c3)OCCO4)cc2c(OC)c1OC,-8,1,5,19,-27,23
COC(=O)c1ccsc1NC(=O)CS(=O)(=O)c1ccccc1,6,0,x,2,-11,-12
SMILES,EWS-Fli block,LGR2 inh,PGC1a acetyl inh,EBV LMP1 NFkB,PAX8 reporter,TRPM1 prom inh
O=C(CCl)NCc1cc(-c2ccc(Cl)cc2)no1,62*,15,-52,-11,64*,22
O=c1[nH]nnc2c1ncn2C1OC(CO)C(O)C1O (configuration not stated),6,4,-9,x,97*,x
Cc1ccc2nc(N(CCCN(C)C)C(=O)c3ccc(S(=O)(=O)N4CCc5ccccc5C4)cc3)sc2c1,x,34,x,-54,33,76*
COc1ccc(NC(=O)C(=O)NCCC2CCCCN2S(=O)(=O)c2cccs2)cc1 (configuration not stated),58*,1,-65,-9,35,37
C[C@@H]1CN([C@H](C)CO)S(=O)(=O)c2ccc(C#Cc3cccc(F)c3)cc2O[C@H]1CN(C)C(=O)NC1CCCCC1,13,15,17,x,68*,x
Nc1ccc(C(=O)N/N=C\c2cc(N=Nc3cccc4ccccc34)ccc2O)cc1,x,x,0,60*,19,40
O=C(/C=C/c1ccccc1)Nc1cccc(C(=O)O)c1,86*,103*,-12,80*,96*,99*
CNC(=O)C[C@H]1CC[C@@H]2[C@H](COc3ccc(NC(=O)c4cscn4)cc3C(=O)N2C)O1,3,-13,3,x,-20,x
O=c1[nH]c(NC2CCN(S(=O)(=O)c3ccccc3C(F)(F)F)CC2)nc2c1CCCC2,15,10,x,53*,19,71*
O=C1CCC(=O)N1CC1CC2CCC1C2 (configuration not stated),63*,12,x,0,-1,-3
C[C@@H]1CN([C@H](C)CO)C(=O)Cc2cc(NC(=O)CCCCCC(=O)Nc3ccccc3N)ccc2O[C@H]1CN(C)CC1CCCCC1,29,0,-6,x,17,x
Cc1cc(C)c2nc(NNC(=O)c3ccc(S(=O)(=O)N4CCc5ccccc5C4)cc3)sc2c1,7,x,x,u,62*,78*
COCC(=O)Nc1ccc2c(c1)C(=O)N(C)C[C@H](OC)[C@@H](C)CN(Cc1ccccn1)[C@@H](C)CO2,3,4,3,x,x,x
CN(C)CCCN(C(=O)CCc1ccccc1)c1nc2ccc(Br)cc2s1,35,6,-8,1,11,87*
CCCNC(=O)[C@H]1[C@H](CO)[C@H]2Cn3c(cccc3=O)[C@H]2N1Cc1ccccn1,-1,-10,-5,x,-7,x
C[C@H]1CCCCO[C@@H](CN(C)Cc2ccc(C(F)(F)F)cc2)[C@@H](C)CN([C@@H](C)CO)C(=O)c2cc(NC(=O)Cc3ccccc3)ccc2O1,13,11,3,x,82*,x
O=C(N[C@@H]1CC[C@H](CCn2cc(-c3ccccc3)nn2)O[C@H]1CO)c1ccccc1F,24,3,-1,x,5,x
O=C(COC(=O)c1ccc(Cl)c([N+](=O)[O-])c1)NC1CCCC1,6,-22,-6,3,17,6
COc1ccc(N(C(=O)CCl)C(C(=O)NCCc2ccccc2)c2cccs2)cc1Cl (configuration not stated),68*,22,x,7,104*,86*
